PubChem BioAssay
“And” between values parts separate entries of the source, which are not always exact repeats. Identical values can stand only once. Records with an inconclusive call do not appear. For some of these results: Entries with a potency or affinity are not part of this list. The source made the active and inactive calls.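 Rule for the calls, unless noted: active = at least 20% inhibition of 6-phosphogluconate dehydrogenase activity; inactive = the rest.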

Key:
[1] = target: 6-phosphogluconate dehydrogenase, decarboxylating (Homo sapiens) (UniProt P52209); assay: inhibition of human phosphogluconate dehydrogenase – biochemical, recombinant enzyme, NADPH absorbance, primary screen (AID 1159550); details: recombinant 6PGD, NADPH absorbance 341 nm; at 10 µM; stronger effect = higher value
[2] = EMT-state selective cytotoxicity in co-culture – imaging, PC-3E GFP, TEM4-18 mCherry, primary screen (AID 1345086;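 active = compounds killing one labelled cell type while sparing the other, by normalised counts and ratio limits, not self-fluorescent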;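 for all read-outs here: cells exposed to compound for 72 h before imaging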;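 for red/green cell ratio (normalised): normalised mesenchymal count divided by normalised epithelial count so high means epithelial killing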); details: PC-3E GFP / TEM4-18 mCherry co-culture, imaging cell counts, at 1 µM; for red/green cell ratio (normalised): actives lie on both sides, counts scaled to control wells, 1 = unselective
[3] = target: Mitogen-activated protein kinase 7 (Homo sapiens) (UniProt Q13164); assay: Gal4-ERK5 driven luciferase induction – cell-based, HTS, primary screen (AID 1508626;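 active = luciferase signal above three times the same-plate solvent-only control wells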;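 note: luciferase driven by Gal4-ERK5 fusion binding five Gal4 sites before minimal TATA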); details: HeLa Gal4-ERK5 transactivation, 18 h, at 5 µM, stronger effect = higher value
[4] = target: ATP-dependent translocase ABCB1 (Homo sapiens) (UniProt P08183); assay: P-glycoprotein substrate transport blockade – cell-based (AID 377; in the data active = fluorescence slope change above about 50%); details: MDR1-expressing cells, fluorescent substrate accumulation slope; stronger effect = higher value; concentration not given here
[5] = rescue of PC12 cells from polyQ htt toxicity – LDH release (AID 1610); details: PC12 mutant huntingtin toxicity, final LDH at 4 uM, stronger effect = lower value
[6] = viability loss in pontine glioma line – cell-based, SU-DIPG-XIII, MIPE5.0, CellTiter-Glo, qHTS, dose response (AID 1347064; cut-off not given, nearly all actives have AC50 up to about 23 µM;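 for AC50: cells exposed to compound for 48 hours before the viability read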); details: CellTiter-Glo ATP luminescence
[7] = signal quenchers or enhancers, Cy5 substrate/SSB – biochemical, NIH Clinical Collection, E. coli SSB, artefact control for HCV NS3 helicase inhibitor project (AID 743268; call rule not given here); details: Cy5-oligo bound E. coli SSB, fluorescence interference
[8] = test system: Hepatitis C virus NS3 helicase; assay: blockers of NS3h binding to DNA – biochemical, fluorescence polarization, NIH Clinical Collection, primary screen (AID 743270; call rule not given here); details: NS3 helicase binding to Cy5-dT15 DNA, stronger effect = higher value, concentration not given here
[9] = target: Single-stranded DNA-binding protein (Escherichia coli (strain K12)) (UniProt P0AGE0); assay: SSB-ssDNA binding inhibitors – biochemical, fluorescence polarization, NIH Clinical Collection, counter-screen for HCV NS3 helicase inhibitor project (AID 743271; in the data active = inhibition above about 28%); details: E. coli SSB-DNA binding, stronger effect = higher value, concentration not given here
[10] = compounds distorting NS3 helicase fluorescence signal – biochemical, NIH Clinical Collection, artefact control for HCV NS3 helicase inhibitor project (AID 743272; call rule not given here;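 note: HCV NS3 helicase with a Cy5 labelled single stranded DNA probe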); details: fluorescence interference counterscreen, HCV NS3 helicase assay; stronger effect = lower value
[11] = compounds altering HSF1 focus formation in cells – imaging, Selleck Cancer Library (AID 1347162; in the data active = plate-normalised HSF1 focus index below about 0.46); details: human cells, HSF1 nuclear foci imaging, at 10 µM; SSMD: measured here: HSF1 foci SSMD mean; cell count: measured here: cell number; plate-normalised HSF1 focus index: stronger effect = lower value
[12] = compounds altering viability of human ES cells (AID 493140; call rule not given here;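 note: cells exposed to compounds for four days before counting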); details: human embryonic stem cell survival screen; stronger effect = higher value
[13] = viability loss with induced miR-34 in A549 – imaging, A549 dox-inducible miR-34, nuclei and caspase counts, primary screen (AID 1347080;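 active = compounds whose cell count with miR-34 switched on is under 0.7 times the count with it off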); details: A549 miR-34 inducible, Hoechst nuclei count, 48 h
[14] = chitosan synthesis blockers in C. neoformans – flow cytometry, Cibacron Brilliant Red staining (AID 1347148; call rule not given here;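 note: compound exposure lasted three days at 37 degrees C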); details: Cryptococcus neoformans chitosan, stronger effect = lower value; at 10 µM unless noted
[15] = P. berghei load reduction in hepatocytes – cell-based, HepG2, luciferase luminescence, HepG2 viability, primary screen (AID 624349; in the data active = parasite load remaining mostly below about 12%, no sharp cut-off; inactive = mostly above about 10%;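 note: 100% = mean of DMSO negative control wells on the same plate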); details: P. berghei liver stage in HepG2, luciferase luminescence, concentration not given here; parasite load remaining: stronger effect = lower value; viability: measured here: HepG2 viability without parasites
[16] = MELAS cybrid and Rieske KO viability enhancers – cell-based, MELAS cybrids, Rieske KO mouse fibroblasts, CellTiter-Glo, primary screen (AID 1508586;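 active = mean z-score across replicates of 1.96 or higher in either the MELAS or the Rieske mutant cell line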;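 note: z relative to plate mean and SD of compound and empty wells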); details: low glucose
[17] = blockers of polyQ-driven CASP3 activation – cell-based (AID 1583); details: polyglutamine-induced caspase-3 activation, cell assay; stronger effect = higher value;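 tested at 10 µM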
[18] = yeast 75Q aggregation reduction – 75Q-TubU reporter (AID 1593); details: Yeast 75Q polyglutamine aggregation reporter
[19] = restoration of touch response, mutant HTT neurons – whole organism, C. elegans mechanosensory neurons, N-terminal huntingtin (AID 1599); details: C. elegans polyQ-huntingtin mechanosensory neurons, stronger effect = higher value
[20] = blockers of cytochrome c efflux from mitochondria – biochemical, purified mitochondria (AID 1603); details: stronger effect = lower value;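 note: mouse liver mitochondria challenged with calcium chloride; signal normalized to the plate average as 100%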
[21] = polyglutamine aggregate formation blockers (AID 1604); details: polyglutamine-induced protein aggregation inhibition assay; stronger effect = higher value; tested at 2.5 µM
[22] = glutamate transport activators, MN-1 cells, MN-1 cell line (AID 1612); details: MN-1 motor neuron cells, stronger effect = higher value;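 note: tested at 1 µM final; 0% = mean of DMSO vehicle wells on each plate; positive means more glutamate uptake than control and negative means less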
[23] = 75Q-TubH aggregate inhibition, S. cerevisiae, yeast (AID 1616); details: S. cerevisiae 75Q-TubH polyglutamine aggregation suppression; stronger effect = higher value
[24] = measured here: epithelial PC-3E GFP cell survival
[25] = measured here: mesenchymal TEM4-18 mCherry cell survival
[26] = stronger effect = lower value, cell number ratio, induced over uninduced
[27] = measured here: relative caspase fold change +Dox/-Dox
[28] = measured here: total cells with miR-34 induction, stronger effect = lower value
[29] = measured here: total cells without miR-34 induction
[30] = MELAS cybrid survival, CellTiter-Glo 48 h, stronger effect = higher value
[31] = Rieske KO mouse fibroblast survival, CellTiter-Glo 72 h

Chain of 6-phosphogluconate dehydrogenase, decarboxylating (Homo sapiens) (P52209 whole entry, looked up): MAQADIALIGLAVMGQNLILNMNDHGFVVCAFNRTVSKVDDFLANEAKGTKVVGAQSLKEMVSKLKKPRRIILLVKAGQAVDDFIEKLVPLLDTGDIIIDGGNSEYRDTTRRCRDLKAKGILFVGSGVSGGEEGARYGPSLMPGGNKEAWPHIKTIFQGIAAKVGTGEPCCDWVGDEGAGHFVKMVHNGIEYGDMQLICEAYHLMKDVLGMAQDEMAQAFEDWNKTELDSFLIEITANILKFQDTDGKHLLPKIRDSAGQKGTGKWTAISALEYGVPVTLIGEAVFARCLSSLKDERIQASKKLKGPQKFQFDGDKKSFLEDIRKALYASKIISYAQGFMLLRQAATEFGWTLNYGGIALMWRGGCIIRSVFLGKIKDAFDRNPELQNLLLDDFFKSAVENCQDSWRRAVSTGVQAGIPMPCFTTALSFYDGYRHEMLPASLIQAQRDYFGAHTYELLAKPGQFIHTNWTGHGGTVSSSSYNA
Chain of Mitogen-activated protein kinase 7 (Homo sapiens) (Q13164 whole entry, looked up, the tested form may be a part): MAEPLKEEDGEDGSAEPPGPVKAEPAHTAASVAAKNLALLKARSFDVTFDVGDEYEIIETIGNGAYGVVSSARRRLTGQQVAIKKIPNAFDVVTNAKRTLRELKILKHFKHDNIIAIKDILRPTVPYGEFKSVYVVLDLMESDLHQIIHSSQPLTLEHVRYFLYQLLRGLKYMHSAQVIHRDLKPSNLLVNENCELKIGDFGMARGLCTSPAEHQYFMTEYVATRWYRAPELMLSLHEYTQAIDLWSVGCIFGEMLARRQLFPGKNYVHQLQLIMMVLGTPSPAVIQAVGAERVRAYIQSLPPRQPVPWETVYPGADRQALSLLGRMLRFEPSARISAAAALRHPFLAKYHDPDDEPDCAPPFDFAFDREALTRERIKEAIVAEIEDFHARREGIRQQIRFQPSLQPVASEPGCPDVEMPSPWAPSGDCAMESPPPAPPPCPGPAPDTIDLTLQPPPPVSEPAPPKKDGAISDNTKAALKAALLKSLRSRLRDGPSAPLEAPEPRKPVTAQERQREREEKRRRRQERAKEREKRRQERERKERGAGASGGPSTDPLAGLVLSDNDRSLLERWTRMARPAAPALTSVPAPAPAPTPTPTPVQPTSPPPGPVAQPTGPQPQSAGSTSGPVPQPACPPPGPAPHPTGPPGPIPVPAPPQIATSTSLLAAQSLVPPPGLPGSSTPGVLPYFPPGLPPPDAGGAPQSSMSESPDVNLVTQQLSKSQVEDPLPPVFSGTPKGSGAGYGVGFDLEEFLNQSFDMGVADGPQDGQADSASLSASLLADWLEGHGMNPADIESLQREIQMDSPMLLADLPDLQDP
Chain of ATP-dependent translocase ABCB1 (Homo sapiens) (P08183 whole entry, looked up): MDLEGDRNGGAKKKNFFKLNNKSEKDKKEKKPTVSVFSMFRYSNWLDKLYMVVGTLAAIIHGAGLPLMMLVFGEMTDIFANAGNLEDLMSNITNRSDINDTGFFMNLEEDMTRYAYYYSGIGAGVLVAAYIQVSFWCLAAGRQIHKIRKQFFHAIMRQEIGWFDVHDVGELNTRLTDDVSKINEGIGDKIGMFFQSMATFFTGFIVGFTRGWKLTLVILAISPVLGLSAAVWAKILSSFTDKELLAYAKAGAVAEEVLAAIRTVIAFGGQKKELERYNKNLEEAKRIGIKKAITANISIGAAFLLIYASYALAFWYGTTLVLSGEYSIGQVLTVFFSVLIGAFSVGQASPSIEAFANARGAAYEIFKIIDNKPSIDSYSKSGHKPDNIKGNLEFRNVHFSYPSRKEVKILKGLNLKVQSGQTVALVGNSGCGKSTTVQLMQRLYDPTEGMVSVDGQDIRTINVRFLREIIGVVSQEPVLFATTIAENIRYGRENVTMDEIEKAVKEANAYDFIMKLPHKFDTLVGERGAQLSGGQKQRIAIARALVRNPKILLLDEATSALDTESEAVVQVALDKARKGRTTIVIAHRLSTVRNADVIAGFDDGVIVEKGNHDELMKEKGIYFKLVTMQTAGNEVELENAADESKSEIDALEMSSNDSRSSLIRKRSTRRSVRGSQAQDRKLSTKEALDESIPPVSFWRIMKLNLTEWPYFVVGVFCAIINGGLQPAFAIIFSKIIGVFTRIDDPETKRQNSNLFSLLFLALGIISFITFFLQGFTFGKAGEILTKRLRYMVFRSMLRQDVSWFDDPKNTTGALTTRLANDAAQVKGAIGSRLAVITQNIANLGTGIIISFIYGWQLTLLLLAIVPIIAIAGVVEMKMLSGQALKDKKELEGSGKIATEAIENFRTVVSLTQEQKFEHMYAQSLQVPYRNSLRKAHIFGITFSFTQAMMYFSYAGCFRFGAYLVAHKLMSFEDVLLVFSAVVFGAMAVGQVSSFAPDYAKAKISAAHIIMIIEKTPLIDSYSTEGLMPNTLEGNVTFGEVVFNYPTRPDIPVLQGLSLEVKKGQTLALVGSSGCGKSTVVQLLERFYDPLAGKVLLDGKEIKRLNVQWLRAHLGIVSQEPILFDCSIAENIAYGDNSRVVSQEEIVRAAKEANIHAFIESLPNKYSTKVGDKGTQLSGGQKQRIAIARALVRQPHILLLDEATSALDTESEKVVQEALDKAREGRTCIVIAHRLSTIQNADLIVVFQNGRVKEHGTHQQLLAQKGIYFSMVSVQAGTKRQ

COC(=O)[C@@]1(C)CCC[C@]2(C)c3ccc(O)c(C(C)C)c3CCC12 (stereo partly specified)
inhibition [1]: -0.875% (inactive) | red/green cell ratio (normalised) [2]: 1.1 (inactive) | normalised cell number [2, 24]: 0.97 | normalised cell number [2, 25]: 1.07 | luciferase signal [3]: 52 AU (inactive)

COc1cc2c(cc1OC)C(=O)OC2
inhibition [1]: 7.46% (inactive) | red/green cell ratio (normalised) [2]: 0.97 (inactive) | normalised cell number [2, 24]: 0.96 | normalised cell number [2, 25]: 0.94 | luciferase signal [3]: 160 AU (inactive)

Cc1cc(O)c(C)c(O)c1C(=O)O
inhibition [1]: -9.88% (inactive) | red/green cell ratio (normalised) [2]: 0.88 (inactive) | normalised cell number [2, 24]: 1.09 | normalised cell number [2, 25]: 0.97 | luciferase signal [3]: 72 AU (inactive)

COc1c2c(cc3occ(-c4ccc5c(c4)OCO5)c(=O)c13)OC(C)(C)C=C2
inhibition [1]: -0.247% (inactive) | red/green cell ratio (normalised) [2]: 0.95 (inactive) | normalised cell number [2, 24]: 1.19 | normalised cell number [2, 25]: 1.14 | luciferase signal [3]: 60 AU (inactive)

COc1ccc2c(c1)OC/C(=C\c1ccc(OC)c(O)c1)C2=O
inhibition [1]: -46% (inactive) | red/green cell ratio (normalised) [2]: 0.99 (inactive) | normalised cell number [2, 24]: 0.74 | normalised cell number [2, 25]: 0.74 | luciferase signal [3]: 88 AU (inactive)

COc1c2ccoc2nc2c(OC)c(OCC(O)C(C)(C)O)ccc12 (stereo unspecified)
fluorescence slope change [4]: 3.7% (inactive)

CC(CCc1ccc(O)cc1)NCCc1ccc(O)c(O)c1 (stereo unspecified)
fluorescence slope change [4]: 19.4% (inactive)

CC(=O)c1c(O)c(C)c(O)c2c1OC1=CC(=O)C(C(C)=O)C(=O)C12C (stereo unspecified)
normalised LDH release [5]: 1.02

O=C1C=CC(=C(c2ccc(O)cc2)c2ccc(O)cc2)C=C1
normalised LDH release [5]: 0.611

NC(=O)c1cccc(N)c1
outcome [6]: inactive

C[C@@]12C(=O)OC(=O)[C@]1(C)[C@H]1CC[C@@H]2O1
AC50 [6]: 2.95 µM (active)

CC(=O)[C@H]1CC[C@H]2[C@@H]3CCC4=CC(=O)CC[C@]4(C)[C@H]3CC[C@]12C
fluorescence ratio [7]: 0.96 (inactive) | inhibition [8]: -6.73% (inactive) | inhibition [9]: 1.44% (inactive) | fluorescence ratio [10]: 0.92 (inactive)

COC1=C(OC)C(=O)C(C/C=C(\C)CC/C=C(\C)CC/C=C(\C)CC/C=C(\C)CC/C=C(\C)CC/C=C(\C)CC/C=C(\C)CC/C=C(\C)CC/C=C(\C)CCC=C(C)C)=C(C)C1=O
SSMD [11]: 2.18 | cell count [11]: 7460 | plate-normalised HSF1 focus index [11]: 1.08 (inactive)

CCCCC/C=C\C/C=C\C/C=C\C/C=C\CCCC(=O)O
survival [12]: 45.6 (inactive) | inhibition [1]: 9.46% (inactive) | fold change [13, 26]: 1.06 (inactive) and 1 (inactive) | fold change [13, 27]: 1.01 and 0.893 | cell count [13, 28]: 5710 and 5370 | cell count [13, 29]: 5370 and 5360 | fold fluorescence [14]: 5.45 (inactive)

C[C@H](CCC(=O)O)[C@H]1CC[C@H]2[C@@H]3CC[C@@H]4C[C@H](O)CC[C@]4(C)[C@H]3CC[C@]12C
survival [12]: 3.25 (inactive) | parasite load remaining [15]: 106% (inactive) | viability [15]: 101% | inhibition [1]: 3.51% (inactive) | fold change [13, 26]: 0.876 (inactive) | fold change [13, 27]: 1.28 | cell count [13, 28]: 8840 | cell count [13, 29]: 10100 | z-score [16, 30]: 0.139 (inactive) | z-score [16, 31]: -0.0326 | luciferase signal [3]: 76 AU (inactive)

CCOc1ccc2c(c1)C(C)=CC(C)(C)N2
fluorescence slope change [4]: 16.6% (inactive) | inhibition [17]: 14.7% | score [18]: 0.77 | rescue above control [19]: 5.1 | cytochrome c release ratio [20]: 0.79 | inhibition of aggregation [21]: 25.8% | normalised LDH release [5]: 1.06 | glutamate uptake change [22]: 23.6% | aggregation suppression score [23]: 0.616 | survival [12]: 2.08 (inactive) | parasite load remaining [15]: 29.9% (inactive) | viability [15]: 95.9% | inhibition [1]: 17.3% (inactive) | fold change [13, 26]: 0.841 (inactive) | fold change [13, 27]: 1.09 | cell count [13, 28]: 8590 | cell count [13, 29]: 10200 | z-score [16, 30]: 1.71 (inactive) | z-score [16, 31]: 0.609 | luciferase signal [3]: 48 AU (inactive)
